# GSIS activator = GLuc luminescence reporter in INS-1E cells, primary screen for activators of glucose-dependent secretion of insulin. INS-1E GLuc reporter insulin secretion, 2-3 h. activation, % at 16.6 µM. 370,000 tested, 0.61% active. AID 743287;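 active means lowest replicate activation of at least 40%, so every replicate reaches that level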
# ABCB6 inh 2 = human ABCB6 transporter inhibition | Q9NP58 | K562-ABCB6 porphyrin accumulation, flow cytometry, 1 h; stronger effect = lower value | fluorescence ratio to DMSO, % at 10 µM | 360,000 tested, 0.19% active | AID 602162;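 active means fluorescence ratio to DMSO below 75%, the collection mean minus 3 SD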;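 further: signal is porphyrin accumulated inside mitochondria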
# ARNT-TACC3 inh = disrupts binding between human ARNT and TACC3. AlphaScreen His-ARNT PAS-B/GST-TACC3 binding, luminescence; TACC3 fragment carries E629A point mutation. AID 623870. inhibition, % at 9.99 µM. 390,000 tested, 0.66% active;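 active means mean inhibition of replicates at least 50% and at least half of replicates each reaching 50%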
# NRP1-CendR mod = modulators of CendR peptide binding to human neuropilin-1. inhibition, % at 25 µM. O14786. FAM-RPARPAR peptide binding to NRP-1, fluorescence polarization. 360,000 tested, 0.85% active. AID 602438;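 active means inhibition or corrected inhibition above about 18%, plus a signal ratio from 0.5 to 1.5, limit read from the data, passing the limit was not always enough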
# hiPSC survival = increases survival of single human iPS cells | hiPSC single-cell survival, ATPlite luminescence; 100% = ROCK inhibitor wells, 0% = DMSO | survival enhancement, % at 20 µM | 360,000 tested, 0.044% active | AID 602274; in the data active means survival enhancement above about 18%;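 further: cells exposed to compounds for 16 hours before the ATP read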
# Hits are given with their value; – = inactive; · = no result given; + = active, no number. The list is not random: actives were taken first. Their share in the collection is about 1.8%.
SMILES,GSIS activator,ABCB6 inh 2,ARNT-TACC3 inh,NRP1-CendR mod,hiPSC survival
O=C(c1ccccc1)c1cc2cc(Cl)ccc2[nH]1,41,–,–,–,–
Cc1[nH]n(C(N)=S)c(=O)c1N=Nc1ccc([N+](=O)[O-])cc1Cl,–,–,–,39,–
COc1ccc(C(=O)NC(=S)Nc2ccc3c4c(cccc24)CC3)cc1OC,96,–,–,–,–
COC(=O)c1cc(C)nc2c1C(=O)C(=O)C=C2N1CCOCC1,–,–,·,29,–
CCOc1cc(-c2noc(CCC(=O)NCCc3ccccc3)n2)ccc1OC,–,–,–,–,–
O=C(c1cc(-c2ccccc2)nc2ccccc12)N1CCCC1,44,–,–,–,–
C=CCOc1cccc(C(=O)N2CCC(CCC(=O)NC3CC3)CC2)c1,54,–,–,–,–
CC(C)(C)n1cnc2cc(NS(=O)(=O)c3ccccc3)ccc21,·,–,–,22.9,–
CCn1c(SCC(=O)NCCc2ccccc2)nnc1-c1cccs1,–,–,–,–,–
CCCCNc1cc(Cl)nc(N)n1,58,–,–,–,–
C[C@@H]1CCCCO[C@@H](CN(C)S(=O)(=O)c2cccs2)[C@@H](C)CN([C@H](C)CO)C(=O)c2cc(NS(=O)(=O)c3ccccc3)ccc2O1,–,–,–,–,22.1
C[C@@H]1CN([C@@H](C)CO)C(=O)c2cc(-c3ccccc3)cnc2O[C@@H]1CN(C)C(=O)Cc1ccccn1,–,·,–,·,·
CN(c1ccc(C(=O)N2CCN(Cc3ccccc3)CC2)cc1)S(=O)(=O)c1ccccc1,56.3,–,–,–,–
c1ccc(-c2cncnc2)nc1,·,–,–,–,–
CC(C)CC#Cc1ccc2c(c1)O[C@@H](CN(C)Cc1cccc(F)c1)[C@H](C)CN([C@@H](C)CO)S2(=O)=O,95,·,–,·,·
O=C(O)C1OC1(c1ccccc1Cl)c1ccccc1Cl (stereo not given),–,–,–,24,–
C=CCN(CC=C)C(=S)Nc1ccc2nsnc2c1,–,–,–,30,–
CCOC(=O)c1ccc(N=c2sc(C(=O)OC)cc(=O)n2C2CC2)cc1,–,–,–,–,–
O=S1(=O)CCC(NC(=S)Nc2ccc(Cl)cc2)C1 (stereo not given),–,73,–,–,–
Cc1ccc(CN2CCS(=O)(=O)CC2)cc1,·,–,–,27,–
C[C@H]1CCCCO[C@@H](CN(C)C(=O)Nc2ccc3c(c2)OCO3)[C@@H](C)CN([C@@H](C)CO)C(=O)c2cc(NS(=O)(=O)c3cn(C)cn3)ccc2O1,–,·,–,·,·
CN(C)CC(=O)Nc1ccc2c(c1)[C@H]1C[C@@H](CC(=O)NCc3ccc(-c4ccccc4)cc3)O[C@@H](CO)[C@H]1O2,–,·,–,·,·
COc1ccccc1CCn1cnc(-c2ccc(F)cc2)c1CC(C)C,120.1,·,·,·,·
COC(=O)C1CC2=C(CCCC2=O)NC1=O (stereo not given),–,–,–,–,–
CC(OC(=O)c1ccco1)C(=O)Nc1nc(-c2ccccc2)cs1 (stereo not given),–,–,–,30,–
SMILES,GSIS activator,ABCB6 inh 2,ARNT-TACC3 inh,NRP1-CendR mod,hiPSC survival
O=C1[C@H](Cc2ccc(C(F)(F)F)cc2)CCn2cc(nn2)COC[C@@H]2CCCCN12,–,·,·,·,·
O=C1C(C=NCCCn2ccnc2)=C(O)c2ccccc21,·,–,–,–,–
CO[C@H]1CN(C)C(=O)c2ccc(NC(=O)Nc3ccccc3)cc2OC[C@@H](C)N(C(=O)CN(C)C)C[C@@H]1C,–,·,·,·,·
Cc1cc(=O)[nH]c2nnc(SCC(=O)N3CC(C)OC(C)C3)n12 (stereo not given),–,–,–,–,–
C[C@@H]1CN(C)C(=O)Cc2cc(NS(C)(=O)=O)ccc2O[C@H]1CN(C)C,–,·,·,·,·
CCCCc1c(C)c2ccc(OCC(C)=O)cc2oc1=O,·,–,–,–,–
C[C@H](CO)N1C[C@H](C)[C@@H](CN(C)S(=O)(=O)c2ccc(Cl)cc2)Oc2ccc(NC(=O)c3ccncc3)cc2CC1=O,–,·,–,·,·
CO[C@H]1CN(C)C(=O)c2ccc(NC(=O)C3CCCCC3)cc2OC[C@@H](C)N(Cc2nccs2)C[C@H]1C,–,·,–,·,·
CO[C@H]1CN(C)C(=O)c2ccc(NC(=O)c3ccc(F)cc3)cc2OC[C@@H](C)N(C(=O)CN(C)C)C[C@@H]1C,–,·,·,·,·
O=C1COc2ccc(C(=O)COC(=O)c3cc(S(=O)(=O)N4CCOCC4)ccc3F)cc2N1,–,–,–,–,–
COC(=O)C(C)Sc1ncnc2c1c(-c1ccccc1)cn2-c1ccc(OC)cc1 (stereo not given),–,–,49,–,–
CCc1ccc(OCC(=O)NNC(=S)NC(=O)C2CC2)c(Br)c1,·,–,–,–,–
O=C(CCN1CCN(C(c2ccccc2)c2ccccc2)CC1)N/N=C/c1ccc(O)cc1O,–,–,45,–,–
CNC[C@H]1Oc2ccc(NS(C)(=O)=O)cc2C(=O)N(C)C[C@@H]1C,–,·,·,·,·
C[C@@H]1CCCCO[C@H](CN(C)Cc2ccc(C(F)(F)F)cc2)[C@H](C)CN([C@H](C)CO)C(=O)c2cc(NC(=O)c3ccccc3)ccc2O1,–,·,–,·,·
O=C(NCCO)c1cccc2c1C(=O)c1ccccc1-2,–,–,–,–,–
O=[N+]([O-])c1cccc(-c2nnc3ccc4ccccc4n23)c1,55,–,–,–,–
O=C(O)c1ccc(N2CCCCCC2)c(N2C(=O)c3ccccc3C2=O)c1,·,–,·,26,–
Oc1cccc(/C=N/NC(=S)NCCN2CCOCC2)c1O,–,–,69,–,–
O=C(C[C@@H]1C[C@@H]2c3cc(NC(=O)NC4CCCCC4)ccc3O[C@@H]2[C@@H](CO)O1)NC1CCCC1,–,·,·,·,·
FC(F)(F)c1cc(CCN2CCNC[C@@H]2c2ccccc2)cc(C(F)(F)F)c1,115,–,–,–,–
COc1ccc2[nH]c(=O)c(CN(CCO)C(=O)c3ccccc3F)cc2c1,67,–,–,–,–
CC(C)CC#Cc1ccc2c(c1)O[C@@H](CN(C)C(=O)C1CC1)[C@H](C)CN([C@@H](C)CO)S2(=O)=O,–,·,·,·,·
O=C1c2[nH]nc(-c3ccccc3)c2C(c2ccccc2)N1c1ccccc1 (stereo not given),49,·,·,·,·
O=C(Nc1cccc(F)c1)c1ccccc1-c1ccccc1,–,–,·,–,–
SMILES,GSIS activator,ABCB6 inh 2,ARNT-TACC3 inh,NRP1-CendR mod,hiPSC survival
CCc1cc2c(COC(=O)c3cccc(NS(C)(=O)=O)c3)cc(=O)oc2cc1O,65,–,–,–,–
FC(F)(F)c1cc(CCN2CCNC[C@@H]2CC2CCCCC2)cc(C(F)(F)F)c1,+,–,–,–,–
COc1ccc(C)cc1S(=O)(=O)Nc1cc2c3c(c1)C(C)C(=O)N3CCC2 (stereo not given),–,–,–,22.6,–
O=S(=O)(NCC1CCCO1)c1ccc(Cl)nc1 (stereo not given),44,–,–,–,–
CS(=O)(=O)Nc1ccc2c(c1)[C@@H]1C[C@@H](CC(=O)N3CCCCC3)O[C@H](CO)[C@@H]1O2,–,·,–,·,·
CCCCOC(=O)c1[nH]c2c(c1C)C(=O)CC(c1cc(OC)c(OC)c(OC)c1)C2 (stereo not given),–,–,–,–,–

# Bioassay records as filed in PubChem BioAssay.
